The subject of experiment [1] is XIP peptide (Xip251-270) binding. The experiment can be described thus: small-molecule binders of XIP peptide, primary screen, biochemical, small-molecule microarray, fluorescence 635/667 nm, 0.1 µg/mL protein (AID 1182). As to conditions: fluorescent protein binding, 635 nm, higher = more signal, called active from +8 up or from −8 down.
Another experiment deals with XIP peptide (Xip251-270). The experiment in a line: small-molecule binders of XIP peptide, primary screen, biochemical, small-molecule microarray, fluorescence 635/667 nm, 0.5 µg/mL protein (AID 1183). The note with it: small-molecule microarray binding, fluorescence 635 nm; higher = more signal.
A short description of experiment [2]: Plasmodium falciparum growth inhibition, primary screen, strain 3D7, DAPI fluorescence, 100 nL (AID 1184).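 Also: parasites grown inside human red blood cells in medium with human serum.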 As to conditions: P. falciparum 3D7 growth, 3 d, higher = more signal.
Experiment [3] addresses Homeobox protein Hox-A13 (Mus musculus) (UniProt Q62424). The experiment can be described thus: inhibitors of HoxA13-DNA binding, primary screen, biochemical, fluorescence polarization, labeled oligonucleotide (AID 1185). As to conditions: 15 min, higher = more signal, called active from +8 up or from −8 down.

Calls of active or inactive are those of the source.

Chain of Homeobox protein Hox-A13 (Mus musculus) (Q62424 whole entry, looked up): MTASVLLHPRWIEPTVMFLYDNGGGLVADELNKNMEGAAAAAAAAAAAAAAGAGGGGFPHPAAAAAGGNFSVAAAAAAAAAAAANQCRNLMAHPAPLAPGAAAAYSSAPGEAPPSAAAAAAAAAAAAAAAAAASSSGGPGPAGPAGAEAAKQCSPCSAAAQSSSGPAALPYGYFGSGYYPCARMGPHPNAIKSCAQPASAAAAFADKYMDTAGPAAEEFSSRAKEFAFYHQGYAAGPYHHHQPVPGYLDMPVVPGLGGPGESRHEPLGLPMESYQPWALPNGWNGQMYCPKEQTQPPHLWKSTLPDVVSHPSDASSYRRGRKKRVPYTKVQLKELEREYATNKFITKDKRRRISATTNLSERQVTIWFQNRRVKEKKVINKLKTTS

For the compound `C[C@@H](ON=C1[C@H]2CCn3c(=O)n(-c4ccccc4)c(=O)n3[C@H]2[C@H](O)[C@@H]2O[C@H]12)c1cn([C@@H]2COC[C@H]2O)nn1`, the composite z-score in experiment [1] is -0.24 (inactive); in the experiment on XIP peptide (Xip251-270) it was 0.324. Also, the z-score was 0.0979 in experiment [2] and -2.77 (inactive) in experiment [3].

Consider `COC(=O)[C@@H]1CC[C@H](C)[C@@H](c2ccc(C)cc2)N1C(=O)c1ccc(C=NO[C@H](C)c2cn([C@@H]3COC[C@H]3O)nn2)cc1`, for which the figures for the composite z-score (in experiment [1]; with XIP peptide (Xip251-270)) were 0.604 (inactive) and 0.78, respectively. Moreover, the values for the z-score in experiment [2] and in experiment [3] were -0.214 and -6.19 (inactive), respectively.

As to `CCOC(=O)[C@H](CC(C)C)NC(=O)CCC1CC(OC(=O)NCc2cccc3ccccc23)CC2(CCCC(COC(=O)NCCOC)O2)O1` (some centres not stated), the composite z-score was -0.182 (inactive) in experiment [1] and 0.446 in the experiment on XIP peptide (Xip251-270). Moreover, the z-score was -1.88 in experiment [2] and -3.68 (inactive) in experiment [3].

Consider `CCOC(=O)NN=C1C[C@@H](O)[C@@H](O)[C@@H]2[C@@H]3C(=O)N(c4cccc(Oc5ccccc5)c4)C(=O)[C@@H]3CC[C@H]12`, for which the figures for the composite z-score (in experiment [1]; with XIP peptide (Xip251-270)) were 0.389 (inactive) and 0.0776, respectively. Besides, the z-score in experiment [2] was 0.275; in experiment [3], 1.22 (inactive).

For `CC(C)=NOC[C@@H](C)[C@H](OCc1ccccc1)C(C)C`, the composite z-score is -0.0088 (inactive) in experiment [1] and 0.177 with XIP peptide (Xip251-270). For the same compound, the z-score is -0.89 in experiment [2] and 1.47 (inactive) in experiment [3].

As for `C=CC[C@@H]1C=C[C@H](ON=C(C)CCN2CCc3nc(-c4ccccc4)c(-c4ccccc4)cc3C2)[C@@H](CO)O1`, the composite z-score in experiment [1] was 0.957 (inactive); in the experiment on XIP peptide (Xip251-270) it was 0.58. Further, the z-score in experiment [2] was -0.0674; in experiment [3] it was -5.72 (inactive).

For the compound `CCOC(=O)CCN1C(=O)[C@H]2[C@H]3[C@H](O)[C@H](O)CC(=NNC(=O)OCc4ccccc4)[C@@H]3CC[C@H]2C1=O`, the composite z-score is 0.0651 (inactive) in experiment [1] and 0.791 in the experiment with XIP peptide (Xip251-270). The z-score was -0.597 in experiment [2] and 0.897 (inactive) in experiment [3].

For `CO[C@H]1COC(=O)[C@@H]2CCCN2C(=O)CC=C[C@@H](C)[C@H](OC)COC(=O)[C@@H](OCc2ccccc2)C=C[C@@H]1C`, the composite z-score is 0.0932 (inactive) in experiment [1] and 0.789 in the experiment on XIP peptide (Xip251-270). Also, the z-score in experiment [2] was -1.42; in experiment [3] it was -1.53 (inactive).

On to `CC(C)=CCCC(C)=CCON=C1C[C@@H](O)[C@@H](O)[C@@H]2[C@@H]3C(=O)N(Cc4ccccc4)C(=O)[C@@H]3CC[C@H]12`, for which the figures for the composite z-score (in experiment [1]; in the experiment with XIP peptide (Xip251-270)) were -0.0515 (inactive) and 0.419, respectively. Moreover, the z-score in experiment [2] was -0.869; in experiment [3], -4.91 (inactive).

Take `COC(=O)[C@H](C)NC(=O)CCC1CC(OC(=O)NCc2ccc3c(c2)OCO3)CC2(CCCC(COC(=O)NCC(c3ccccc3)c3ccccc3)O2)O1` (some centres not stated): the values for the composite z-score (in experiment [1]; in the experiment on XIP peptide (Xip251-270)) were 1.93 (inactive) and 0.699, respectively. In addition, the z-score in experiment [2] was -1.77; in experiment [3] it was -6.84 (inactive).

As to `CC[C@@H](c1ccccc1)n1c(=O)n2n(c1=O)[C@H]1[C@H](O)[C@@H]3O[C@@H]3C(=O)[C@H]1CC2`, the composite z-score was -0.144 (inactive) in experiment [1] and 0.0999 with XIP peptide (Xip251-270). In addition, the z-score was -1.22 in experiment [2] and -1.59 (inactive) in experiment [3].

As for `COC(=O)[C@@H]1CC[C@@H](C)[C@H](c2ccc(Br)cc2)N1`, the composite z-score is -0.0456 (inactive) in experiment [1] and 0.0425 in the experiment on XIP peptide (Xip251-270). The z-score in experiment [2] was 0.303; in experiment [3], -1.98 (inactive).

In the case of `Cc1cc2c(nc1C)CCCCN2CC(C)ON=C[C@@H](C)[C@H](OCc1ccccc1)C(C)C` (some centres not stated), the composite z-score in experiment [1] was -0.398 (inactive); in the experiment on XIP peptide (Xip251-270) it was -0.0948. The z-score in experiment [2] was -0.109; in experiment [3], -3.66 (inactive).

On to `CCOC(=O)[C@H](Cc1ccccc1)NC(=O)CCC1CC(OC(=O)NCCc2ccc(F)cc2)CC2(CCCC(COC(=O)NCCCN3CCCC3=O)O2)O1` (some centres not stated), for which the composite z-score is 0.414 (inactive) in experiment [1] and 0.701 in the experiment on XIP peptide (Xip251-270). Also, the z-score in experiment [2] was -1.6; in experiment [3] it was -2.25 (inactive).

As to `CC(C)=CCCC(C)=CCON=C1C[C@@H](O)[C@@H](O)[C@@H]2[C@@H]3C(=O)N(C(C)(C)C)C(=O)[C@@H]3CC[C@H]12`, the composite z-score in experiment [1] is -0.007 (inactive); with XIP peptide (Xip251-270) it was 0.427. Further, the z-score is 1.46 in experiment [2] and 0.263 (inactive) in experiment [3].

Regarding `Cc1ccc(S(=O)(=O)N[C@@H]2COC(=O)[C@@H](C)COC(=O)CC=C[C@H]2C)cc1`, the composite z-score in experiment [1] was -0.21 (inactive); in the experiment with XIP peptide (Xip251-270), 0.038. For the same compound, the z-score was 0.393 in experiment [2] and -0.0483 (inactive) in experiment [3].

For the compound `COC(=O)CC=C[C@@H](C)[C@@H](C=NOC(C)CN1CCCc2nc(C)c(C)cc21)OC` (some centres not stated), the composite z-score in experiment [1] is 0.327 (inactive); in the experiment with XIP peptide (Xip251-270), 0.274. The figures for the z-score in experiment [2] and in experiment [3] were 0.004 and -1.24 (inactive), respectively.

Turning to `C=C(C)C(=O)OCC1CN2[C@@H](CC[C@@H](C)[C@@H]2c2ccc(Br)cc2)C(=O)O1` (some centres not stated), the composite z-score in experiment [1] is -0.0135 (inactive); in the experiment on XIP peptide (Xip251-270), 0.446. In addition, the z-score is -0.19 in experiment [2] and -1.71 (inactive) in experiment [3].

For `CCCNC(=O)OC[C@H]1O[C@H](CCON=Cc2ccc(C(=O)N3[C@H](c4ccc(C)cc4)[C@@H](C)CC[C@H]3C(=O)OC)cc2)C=C[C@@H]1Oc1ccc(OC)cc1`, the composite z-score in experiment [1] was 0.236 (inactive); in the experiment with XIP peptide (Xip251-270), 0.257. For the same compound, the z-score in experiment [2] is -2.3; in experiment [3], -2.32 (inactive).

`CCCNC(=O)OC[C@H]1O[C@H](CCON=C(C)CCN2CCc3nc(CC)c(CC)cc3C2)C=C[C@@H]1Oc1ccc(OC)cc1`: the composite z-score was -0.339 (inactive) in experiment [1] and 0.27 in the experiment with XIP peptide (Xip251-270). The z-score in experiment [2] was -2.17; in experiment [3] it was -5.98 (inactive).

`CO[C@@H]1COC(=O)CC=C[C@@H](C)[C@@H]2C=C[C@H](O)[C@@H](COC(=O)CC=C[C@H]1C)O2`: the composite z-score in experiment [1] is 0.0592 (inactive); with XIP peptide (Xip251-270), 0.853. The z-score is 0.338 in experiment [2] and -2.1 (inactive) in experiment [3].

`CON=C(C)CCC(=O)OC[C@H]1O[C@H](c2ccccc2)C=C[C@@H]1Oc1ccc(OC)cc1`: the composite z-score in experiment [1] is 0.103 (inactive); with XIP peptide (Xip251-270), 0.19. Moreover, the z-score in experiment [2] was -0.442; in experiment [3], -4.5 (inactive).

On to `CC(C)(C)N1C(=O)[C@H]2[C@H]3[C@H](O)C=CC(=O)[C@@H]3CC[C@H]2C1=O`, for which the composite z-score in experiment [1] is 0.127 (inactive); with XIP peptide (Xip251-270) it was 0.16. The values for the z-score in experiment [2] and in experiment [3] were -0.0484 and 0.14 (inactive), respectively.
